# Results reported in PubChem BioAssay AID651692 (Broad Institute, 2012).
# Results with a measured potency or affinity are listed apart. Activity calls are given as the source filed them.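 The calls were made as follows: active = fitted half-maximal concentration for loss of cell signal no higher than twice the top valid tested concentration; inconclusive = flat curve at 30 to 70% inhibition, or poor fit; inactive = flat within 30%, signal rise, or potency above limit.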
# Assay: MDA-MB-231 cell growth inhibition, dose response, cytotoxicity control for RAD54 inhibitor project, CellTiter-Glo luminescence, cherry-pick (AID 651692);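 also: more negative values mean stronger loss of viable cell signal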
# Details: MDA-MB-231 viability, 24 h; series mostly up to 26 µM
row,SMILES,outcome
1,CC(Cc1ccccc1)NCC(=O)Nc1cc(N(C)C)nc2ccccc12 (stereo not drawn),inactive
2,Nc1ccnn1C1CCNCC1,inactive
3,CN1CCN(c2ccc(N)cc2)CC1,inactive
4,Cc1nccc2c1[nH]c1ccccc12,inactive
5,Cc1ccc(-c2nc(N(C)C3CCN(C)CC3)c3ccccc3n2)cc1,inactive
6,COc1ccc2c(c1)[nH]c1c(C)nccc12,inactive
7,Nc1ccc(C2(c3ccc(N)cc3)CN3CCC2CC3)cc1,inactive
8,CCN1CCN(c2ccc(N)c(C)c2)CC1,inactive
9,O=C(NC1CN2CCC1CC2)c1cc(Cl)c([N+](=O)[O-])c2nc[nH]c12 (stereo not drawn),inactive
10,CN1CCN(c2cc(N3CCNCC3)ccc2[N+](=O)[O-])CC1,inactive
11,Nc1ccc(CCN2CCCC2)cc1,inactive
12,CCNCCNc1ccc([N+](=O)[O-])c2cccnc12,inactive
13,CN1CCC(N(C)c2nc(-c3ccccc3)nc3ccccc23)CC1,inactive
